Screens as filed in PubChem.
Only a selection was taken, and hits are over-represented in it overall.
IL-1B inflam inh: qHTS for Inhibitors of Inflammasome Signaling: IL-1-beta AlphaLISA Primary Screen | activity change, % at 57.5 µM | THP-1 LPS/ATP IL-1B secretion, AlphaLISA, 16 h; active compounds read low | hit rate 4.7% among 360,000 | AID 743279, 2014; in the data active = activity change below about -50%; inconclusive = mostly about -30% to -49%
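Secreted IL-1B measured by AlphaLISA bead assay after 16 h compound exposure of THP-1 cells; compounds (final up to 57.5 uM) added 1 h before LPS (250 ng/mL) and ATP (1.25 mM) stimulation; lower signal means less secretion.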
HT1080 IDH1KD tx: qHTS for induction of synthetic lethality in tumor cells producing 2HG: qHTS for the HT-1080-IDH1KD cell line; HT-1080 IDH1 knockdown viability, ATP luminescence, 48 h; Potency, µM (highest dose often 46.1 µM), without a hit: top-dose activity, negative = toxicity, actives largely listed as cytotoxic; hit rate 2% among 360,000;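 note: potency is the fitted concentration of half-maximal effect; 0% = DMSO wells and -100% = cell-free medium wells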
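CellTiter-Glo luminescence after 48 h compound exposure at 37 degrees C of IDH1-knockdown HT-1080 cells in 5% FBS RPMI. %Activity scaled between DMSO wells and cell-free media wells, with curves fitted and assigned curve classes.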
HT1080-NT tox: qHTS for induction of synthetic lethality in tumor cells producing 2HG: qHTS for the HT-1080-NT fibrosarcoma cell line. HT-1080-NT fibrosarcoma viability, CellTiter-Glo ATP luminescence, 48 h. Potency, µM (series often up to 46.1 µM), inactives show at the highest dose activity, negative = less viability, most hits filed as cytotoxic. hit rate 1.6% among 360,000;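 note: NT is the 2HG producing partner of a matched IDH1 knockdown line; potency is the fitted concentration of half-maximal effect; 0% = DMSO-treated cells and -100% = media-only wells without cells; nearly all actives have a fitted effect of over 55% in size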
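Viability of the 2HG-overproducing fibrosarcoma line after 48 hours of compound exposure at 37 degrees C was determined by luminescence with CellTiter-Glo, and concentration-effect curves were then fitted and categorized.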
DT40 TDP1 CPT: qHTS for Inhibitors of human tyrosyl-DNA phosphodiesterase 1 (TDP1): qHTS in cells in presence of CPT. chicken DT40 Tdp1-/-;hTDP1 cells + 20 nM CPT, ATP luminescence, 48 h. hit rate 12% among 420,000. Potency, µM (titrated, usually from 46.2 µM), for the others: at the highest dose activity change, negative = growth inhibition, actives largely listed as inhibitors; note: potency is the fitted concentration of half-maximal effect; nearly all actives have a fitted effect of over 55% in size
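Cell growth measured by CellTiter-Glo luminescence after a minimum 48 h, 37 C compound exposure with 20 nM CPT in Tdp1-knockout DT40 cells stably expressing hTDP1, seeded 400/well; qHTS titration format.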
ALOX12 inh: Primary qHTS assay for inhibitors of human arachidonate 12S-lipoxygenase (ALOX12): Round 2; Polyunsaturated fatty acid lipoxygenase ALOX12 (Homo sapiens), P18054; purified 12hLO, xylenol orange hydroperoxide absorbance; Potency, µM (doses to about 108 µM), for the others: at the top dose activity change, negative = inhibition, usual class: inhibitors; hit rate 1.1% among 580,000; AID 1671190, 2021; note: potency is the fitted concentration of half-maximal effect
Target sequence (P18054 whole entry, looked up): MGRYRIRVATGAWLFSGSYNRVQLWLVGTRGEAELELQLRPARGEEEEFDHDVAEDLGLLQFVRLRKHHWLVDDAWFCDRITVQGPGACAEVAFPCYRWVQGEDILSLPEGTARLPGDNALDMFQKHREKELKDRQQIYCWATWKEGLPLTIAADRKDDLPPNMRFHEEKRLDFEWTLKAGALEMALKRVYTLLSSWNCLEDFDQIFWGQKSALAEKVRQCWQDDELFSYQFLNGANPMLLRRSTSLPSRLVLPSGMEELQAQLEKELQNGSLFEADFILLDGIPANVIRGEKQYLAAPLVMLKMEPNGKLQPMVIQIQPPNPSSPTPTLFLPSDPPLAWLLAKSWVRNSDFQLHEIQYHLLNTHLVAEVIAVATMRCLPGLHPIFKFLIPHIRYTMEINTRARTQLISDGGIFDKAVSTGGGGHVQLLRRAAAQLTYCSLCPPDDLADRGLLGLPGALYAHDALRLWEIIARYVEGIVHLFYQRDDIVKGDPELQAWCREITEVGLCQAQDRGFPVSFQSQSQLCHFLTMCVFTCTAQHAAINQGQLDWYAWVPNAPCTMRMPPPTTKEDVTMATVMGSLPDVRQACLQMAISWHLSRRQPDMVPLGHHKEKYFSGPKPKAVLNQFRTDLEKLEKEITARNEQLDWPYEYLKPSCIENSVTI
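Purified human 12hLO at 150 nM in 25 mM Hepes, 0.01% Triton X-100, pH 7.0, preincubated 15 min at room temperature with compound. Reaction started with 40 uM arachidonic acid, 30 min at room temperature. Hydroperoxide measured by Fe-xylenol orange, 573/405 nm absorbance ratio.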
TDP1 cell noCPT: qHTS for Inhibitors of human tyrosyl-DNA phosphodiesterase 1 (TDP1): qHTS in cells in absence of CPT. AID 686978, 2013. Potency, µM (series often up to 46.2 µM), without a hit: at the highest dose activity change, negative = growth inhibition, actives largely listed as inhibitors. hit rate 15% among 420,000. DT40 Tdp1-/- hTDP1 cells, no CPT, ATP luminescence, 48 h; note: potency is the fitted concentration of half-maximal effect; nearly all actives have a fitted effect of over 55% in size
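A cellular qHTS used chicken DT40 cells lacking endogenous Tdp1 but carrying stably transfected human TDP1. Compounds were applied without camptothecin, and cell growth kinetics were judged by ATP-dependent luminescence after ≥48 hr.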
An asterisk follows results filed as active; i = inactive; ? = inconclusive; / = no result given; [ ] = remark or other dose. Unless noted, calls come from the whole dose curve; as a rule, active = well fitted curve in the direction sought with a large enough effect; inconclusive = small, poorly fitted or top-dose-only effect, or another doubt; inactive = no such curve, though single readings can be large; an effect the other way counts as inactive or inconclusive. Unless noted, % is set by controls: 0 for no effect and ±100 for the full control effect.

SMILES | IL-1B inflam inh | HT1080 IDH1KD tx | HT1080-NT tox | DT40 TDP1 CPT | ALOX12 inh | TDP1 cell noCPT
O=C1/C(=C\c2ccc([N+](=O)[O-])cc2)CCc2ccccc21 | ? | -2% | -5% | -30% | -14% | ?
Cc1cc(N2CCOCC2)nc2ccc(NC(=O)CCC(=O)N3CCN(c4ccccc4)CC3)cc12 | 14 | 0% | 5% | ? | -1% | ?
COc1cc2c(cc1OC)C(c1ccc3c(c1)OCO3)CC(=O)N2 (stereo not drawn) | 25 | ? | ? | 5% | -13% | ?
CN(C)c1ccc(Nc2nc(N)c3ccccc3n2)cc1 | -96* | ? | ? | 26µM* | ? | 13µM*
Cc1noc(C)c1S(=O)(=O)N1CCC(C(=O)N2CCN(c3ccc(Cl)cc3)CC2)CC1 | -27 | -15% | -6% | ? | 0% | ?
CCOC(=O)c1sc(NC(=S)NC(=O)c2ccco2)nc1C | 12 | -2% | 2% | -4% | -13% | -27%
O=c1oc2ccccc2c(NC2CCCCC2)c1NS(=O)(=O)c1ccc(F)cc1 | -21 | -10% | -17% | ? | -4% | ?
CC(=O)c1ccc(Nc2nc(C(C)N)cs2)cc1 (stereo not drawn) | -26 | 7% | 12% | 4% | 13% | 1%
O=C(Cc1ccncc1)N1CC(F)(F)C[C@H]1c1nc(C2CC2)no1 | / | / | / | / | 19% | /
Cc1cccc(C2(c3cccc(C)c3)CC2C(=O)Nc2ccc([N+](=O)[O-])cc2O)c1 (stereo not drawn) | -98* | ? | ? | 8.2µM* | ? | 5.2µM*
CC(=O)c1ccc2c(c1)OCCOCCOCCOCCO2 | 0 | 5% | 7% | 3% | / | -1%
COc1ccc(C)cc1NC(=O)c1nn(-c2ccccc2)cc1OC | -87* | 15µM* | 15µM* | ? | -17% | 21µM*
Cc1ccc(NC(=O)CSc2cnc3cc(S(=O)(=O)N4CCCCC4)ccc3n2)cc1 | / | / | / | / | -8% | /
Cc1cc(C)c2oc(C(=O)N(Cc3ccc(F)cc3)C3CCS(=O)(=O)C3)cc(=O)c2c1 (stereo not drawn) | -2 | -15% | -9% | ? | -4% | -20%
CC1(CC(=O)Nc2ccccc2)NC(=S)N(c2ccccc2)N1 (stereo not drawn) | 33 | 4% | 3% | 7% | -19% | -3%
CN1CC(=O)N(C2CCCNCC2)Cc2c1ncnc2N1CCC(O)CC1 (stereo not drawn) | / | / | / | / | -16%[6.33 µM] | /
CCCOc1cccc(C(=O)NC(=S)Nc2ccccc2)c1 | -11 | 12% | 3% | ? | 16µM* | ?
COc1cccc(Nc2sc(C(=O)c3ccc(F)cc3)c(N)c2C(=O)NCc2ccc(C)cc2)c1 | / | / | / | 4.1µM* | ? | 5.2µM*
CCCN(CC(=O)Nc1ccccc1C)S(=O)(=O)c1cccc2cc(C)cnc12 | / | / | / | / | 0% | /
COc1ccc([C@@H]2[C@@H]3C(=O)N(C(C)(C)C)C(=O)[C@@H]3[C@]3(Cc4ccccc4)C(=O)N(c4ccc(OC)cc4)C(=O)N23)cc1 | 2 | 14% | 8% | -3% | 14% | -13%
Cc1ncsc1C(=O)N1CCCC(C(=O)c2ccc3ccccc3c2)C1 (stereo not drawn) | i | -5% | -3% | 23µM* | 0% | 21µM*
COC(=O)C1=C(N)OC2=C(C(=O)CCC2)C1c1ccc(Cl)cc1Cl (stereo not drawn) | / | / | / | / | -12% | /
COc1ccc(OCc2nn3c(-c4cccc(OC)c4)nnc3s2)cc1 | -1 | -3% | 0% | -10% | 0% | -21%
Cc1cc(C)n(CCCC(=O)N2C[C@H](CO)C[C@H](CN(C)C)C2)n1 | / | / | / | / | 14% | /
N#C/C(=C\c1ccc([N+](=O)[O-])cc1)c1ccccn1 | -73* | -6% | 0% | ? | -14% | 23µM*
SMILES | IL-1B inflam inh | HT1080 IDH1KD tx | HT1080-NT tox | DT40 TDP1 CPT | ALOX12 inh | TDP1 cell noCPT
CCc1nc2c(OCCC3CCCCC3)cccn2c1N(C)C(=O)C1CC1 | 0 | ? | ? | 18µM* | / | 13µM*
CC(=O)N1CCCc2cc(S(=O)(=O)NCc3ccc(N(C)C)cc3)ccc21 | / | / | / | ? | -3% | 21µM*
CCCCCCCn1ccc(O)c(CC(=O)OC)c1=O | -15 | 0% | 2% | -6% | 0% | -5%
O=C(Nc1ccc(N2CCCCC2)c(Cl)c1)c1ccc2c(c1)OCCO2 | 6 | ? | ? | ? | -6% | 21µM*
Cc1ccccc1OCCN(C)C(=O)NCc1ccc(S(N)(=O)=O)cc1 | / | / | / | / | -3% | /
COc1ccc(C(=O)C(=NNc2ccccc2)c2ccc(OC)cc2)cc1 | -55* | -6% | 9% | ? | -4% | ?
COc1cccc2[nH]c3c(N4CCCC(C)C4)ncnc3c12 (stereo not drawn) | -14 | -4% | 5% | ? | 2% | 23µM*
COc1ccc(-c2[nH]c(-c3ccccc3)nc2SCC(=O)Nc2ccc3c(c2)OCCO3)cc1 | / | / | / | 13µM* | -19% | 16µM*
C=CCn1c(SCC(=O)c2cc(C)n(C(C)COC)c2C)nc2sc(C)c(C)c2c1=O (stereo not drawn) | -2 | ? | -28% | ? | -12% | 18µM*
COc1ccc(OC)c(Nc2nc(C)nc3c2oc2ccccc23)c1 | 10 | -3% | -4% | 23µM* | -28% | 21µM*
COc1ccc2nc3n(c2c1)[C@@H](CNC(C)C)COC3 | / | / | / | / | 32%[176 µM] | /
O=C1NCCCCCCN(Cc2ccncc2)[C@@H]2CN(C(=O)Nc3ccc4c(c3)OCCO4)CC[C@H]12 | / | / | / | / | 3% | /
CCN1c2cc(C(=O)Nc3cccc(Cl)c3)ccc2C(=O)N2CCCCCC21 (stereo not drawn) | / | / | / | / | 5% | /
O=C(/C(=N/N=C/c1ccc(O)c(O)c1O)c1ccccc1)c1ccccc1 | -5 | ? | -16% | ? | 14µM* | ?
O=C(CSc1nc2c([nH]c3ccccc32)c(=O)n1-c1ccccc1)Nc1ccccc1F | / | / | / | ? | -19% | ?
CCN1C(=O)C(Cc2nc3ccccc3c(=O)n2C)c2ccccc21 (stereo not drawn) | 0 | -12% | -12% | ? | 0% | 15µM*
Cc1cccc(/C=N\NC(=O)c2ccccc2-n2cccc2)c1 | 15 | 6% | 10% | 11% | 2% | -10%
O=C(O)c1ccc(-c2ccccc2Cl)o1 | -6 | -6% | -10% | -12% | 0% | -17%
CCCCn1c(SCc2ccc(Cl)cc2)nc2c1c(=O)[nH]c(=O)n2C | 1 | ? | -22% | 13µM* | ? | 13µM*
c1ccc(Sc2ccncc2)cc1 | -25 | 5% | 1% | 1% | 6% | 3%
S=C(NCCCc1cnc[nH]1)NCCCN(Cc1ccc(Cl)cc1)c1ccc(-c2ccccc2)cn1 | / | / | / | ? | / | -19%
